Laboratory results from PubChem BioAssay AID624483 (NMMLSC, 2012).
Out of some 360,000 compounds screened, about 11,000 (3.1%) were called active. Inconclusive results (about 2%) are left out. The sample holds actives, similar compounds and a random draw of the others, so the mix is not that of the screen. Cut-off read from the data, not from the text of the source: active = fluorescence intensity above about 16000; inconclusive = no clear call, values can overlap the other calls; inactive = below that.

assay: counter-screen for toxin protease inhibitors: compound fluorescence, primary screen, artefact control for toxin protease inhibitor project, biochemical, multiplex microsphere, HTS (AID 624483); conditions: compound autofluorescence counterscreen, microsphere flow cytometry; hits give high values

Row | Compound | fluorescence intensity
1 | COc1ccc(CNc2nc(NCc3ccc(OC)cc3)c3ncn(C4CCCC4)c3n2)cc1 | 4490 (inactive)
2 | Cc1ccc(NC(=O)NC2CCCCC2)cc1S(=O)(=O)N1CCOCC1 | 3370 (inactive)
3 | COc1cc(C2C(C(=O)OCCC#N)=C(C)NC3=C2S(=O)(=O)c2ccccc23)cc(OC)c1OC (stereo unspecified) | 9630 (inactive)
4 | O=C(O)c1cccnc1Sc1ncnc2sc3c(c12)CCC3 | 4510 (inactive)
5 | Cc1ccccc1N1CCN(S(=O)(=O)c2ccc3ccccc3c2)CC1 | 4580 (inactive)
6 | CCOc1ccc(NC(=O)c2cccc3c2C(=O)N(CC2CCCO2)C3)cc1 (stereo unspecified) | 6080 (inactive)
7 | COc1ccc(S(=O)(=O)NC(=O)C2(C)CCN2C(=O)c2ccccc2CCc2ccccc2)cc1 (stereo unspecified) | 3970 (inactive)
8 | CC1(C(=O)Nc2cccc(Oc3ccccc3)c2)CCN1Cc1ccccc1Cl (stereo unspecified) | 2960 (inactive)
9 | CCCC/S(C)=N/S(=O)(=O)c1ccc(C)cc1 (stereo unspecified) | 1940 (inactive)
10 | Cc1ccc(NC(=O)NC(=O)N(C2CCCCC2)S(=O)(=O)c2ccccc2)cc1 | 9210 (inactive)
11 | Cc1cc(C)c(NC(=S)N2CCCC2C(=O)O)c(C)c1 (stereo unspecified) | 2490 (inactive)
12 | COC(=O)[C@H](CC(C)C)NC(=O)N1CCCCC1C (stereo partly specified) | 6670 (inactive)
13 | CC(=O)Nc1cccc(Nc2ccc(C#N)cc2)c1 | 6880 (inactive)
14 | CC(=O)N1Cc2cc(C(=O)NCc3cccc(F)c3)nc(-c3cccc(C4=CCCC4)c3)c2[C@H]1CCO | 5550 (inactive)
15 | O=C(NCCCN1CCOCC1)C1CCCN(S(=O)(=O)N2CCCCC2)C1 (stereo unspecified) | 5550 (inactive)
16 | CCOC(=O)C1C(=O)C=C(c2ccc(OC)cc2)CC1c1ccco1 (stereo unspecified) | 2300 (inactive)
17 | Cc1cccc(NC(=O)C2CCCN2S(=O)(=O)c2ccc(F)cc2)c1C (stereo unspecified) | 12300 (inactive)
18 | CCOc1ccc(C(=O)NC2CCN(CC(=O)NCc3cccs3)CC2)cc1 | 4320 (inactive)
19 | COc1ccc(CCNc2nc(C)cc(C)n2)cc1OC | 3430 (inactive)
20 | C=C1C(=O)OC2C1CCC(C)=CCCC1(C)OC21 (stereo unspecified) | 6040 (inactive)
21 | Cc1ccc(C(=O)O)cc1S(=O)(=O)NCC1CCCO1 (stereo unspecified) | 8490 (inactive)
22 | CC(C)C[C@H]1CNC(=O)C(=O)N1C[C@@H]1CCCN1C[C@H](Cc1ccccc1)N1C[C@H](CC(C)C)N(CC2CCCCCC2)C(=O)C1=O | 5660 (inactive)
23 | Cc1ccc(S(=O)(=O)N(C)c2ccc(C(=O)NCC3(N(C)C)CCCCC3)cc2)cc1 | 5740 (inactive)

Row | Compound | fluorescence intensity
24 | C/C(=N\c1nc2ccccc2n1C)c1cc(Cl)ccc1O | 3250 (inactive)
25 | O=C1c2ccccc2-c2ncnc3c(N4CCOCC4)cc(N4CCOCC4)c1c23 | 4380 (inactive)
26 | COc1ccc(NC(=O)COC(=O)c2n[nH]c3ccccc23)c(OC)c1 | 5180 (inactive)
27 | COc1ccc(NC(=O)CCS(=O)(=O)c2cc3c(cc2Cl)NC(=O)CO3)cc1OC | 4470 (inactive)
28 | COc1cnc(SCc2ccc(Cl)c(Cl)c2)nc1Cl | 20800 (active)
29 | Cc1ccc(S(=O)(=O)N2CCN(C)CC2)cc1C(=O)NC1CCCCC1 | 4410 (inactive)
30 | CC1(C(=O)NCc2ccc3c(c2)OCO3)CCN1C(=O)Cc1cccs1 (stereo unspecified) | 3670 (inactive)
31 | CSc1cccc(NC(=O)C2CCCN2S(=O)(=O)c2ccc3c(c2)CCC(=O)N3)c1 (stereo unspecified) | 22100 (active)
32 | COc1ccc(-c2[nH]nc3c2C(c2ccncc2)C(C#N)=C(N)O3)cc1 (stereo unspecified) | 3830 (inactive)
33 | CC(OC(=O)c1ccc(NS(=O)(=O)c2ccc3[nH]c(=O)[nH]c3c2)cc1)C(=O)Nc1cccc(Cl)c1Cl (stereo unspecified) | 3440 (inactive)
34 | O=C1NC[C@@H](CCCCN2CCN(CCc3ccc(O)cc3)C(=O)C2=O)N(CC2CCCCC2)C1=O | 6050 (inactive)
35 | COc1ccccc1CNC(=O)C1CCN(S(C)(=O)=O)CC1 | 8350 (inactive)
36 | COc1ccc([N+](=O)[O-])cc1N(CC(O)CN(CC(C)C)CC(C)C)S(=O)(=O)c1ccc(C)cc1 (stereo unspecified) | 3790 (inactive)
37 | Cc1ccc(NC(=S)N/N=C2/CCCc3c(C)cc(C)cc32)cc1 | 20600 (active)
38 | Cc1occc1C(=O)NNC(=S)NCC(C)C | 16400 (active)
39 | O=C1COc2ccc(NC(=O)N3CCN(c4ccc(F)cc4)CC3)cc2N1 | 22400 (active)
40 | CCOC(=O)c1cnc(COc2ccccc2Cl)[nH]c1=O | 5960 (inactive)
41 | Cc1ccc(C2SCC(=O)N2c2ccccc2)cc1 (stereo unspecified) | 3540 (inactive)
42 | O=C(OCCN1C(=O)c2ccccc2C1=O)Oc1ccccc1 | 4060 (inactive)
43 | CC(=O)c1cc2c(cc1N)OCO2 | 22400 (active)
44 | CCCc1nnc(SCC(=O)Nc2ccc(C(=O)OCC)cc2)o1 | 3670 (inactive)
45 | CC1(C(=O)NS(=O)(=O)c2ccccc2)CCN1C(=O)C1CCCCC1 (stereo unspecified) | 3660 (inactive)
46 | O=S1(=O)CC(N2CCN(CCO)CC2)CN1Cc1cn(Cc2ccc(Cl)cc2)nn1 (stereo unspecified) | 5500 (inactive)

Row | Compound | fluorescence intensity
47 | CC(=O)Nc1ccc(NC(=O)CSc2nnc(COc3ccccc3C)n2CC2CCCO2)cc1 (stereo unspecified) | 3370 (inactive)
48 | O=S(=O)(NCc1ccccn1)c1ccc(F)cc1 | 11500 (inactive)
49 | Cc1oc(-c2ccccc2Cl)[n+]([O-])c1C | 25200 (active)
50 | C=CCN(CC=C)C(=O)CN1C(=O)c2ccccc2C1=O | 16300 (active)
51 | COC(=O)Cc1cc(=O)oc2c(C)c(O)ccc12 | 19200 (active)
52 | CC(C)c1ccc(NC(=O)NC2CCCCC2)cc1 | 10400 (inactive)
53 | Cc1ccc(CCN2CC(C(=O)NCCc3ccccc3)CC2=O)cc1 (stereo unspecified) | 5840 (inactive)
54 | COc1ccc(OC)c(NC(=O)CC(Cc2ccccc2OC)C(=O)O)c1 (stereo unspecified) | 21100 (active)
55 | CC(C)(C)S(=O)(=O)N1Cc2cc(CO)cc(CCO)c2[C@H]1CCO | 3670 (inactive)
56 | N#Cc1c(/N=C/N2CCCC2)oc(-c2ccccc2)c1-c1ccccc1 | 3080 (inactive)
57 | CC(C)C[C@@H](N)c1nnc(SCC(=O)c2ccc(Cl)cc2)o1 | 9640 (inactive)
58 | Cc1cc2ccccn2c1C(=O)c1cccc(S(=O)(=O)N2CCOCC2)c1 | 4300 (inactive)
59 | O=C(COc1ccc(Cl)cc1Cl)NCCCNC(=O)c1cnccn1 | 3160 (inactive)
60 | O=C(Nc1ccc2c(c1)nc1n2CCCCC1)c1cc(S(=O)(=O)N2CCOCC2)ccc1Cl | 2940 (inactive)
61 | C[C@H]1Cn2cnc(C(=O)N[C@@H](Cc3c[nH]c4ccccc34)C(=O)OC(C)(C)C)c2C(=O)N1 | 3860 (inactive)
62 | Cc1ccccc1OCC(=O)NCC(=O)OCC(=O)c1ccc2ccccc2c1 | 10600 (inactive)
63 | CC(NC(=O)Nc1ccc2c(c1)OCO2)c1ccncc1 (stereo unspecified) | 2060 (inactive)
64 | CCN(CC)Cc1c(C(=O)OC)nnn1-c1nonc1N | 2240 (inactive)
65 | COc1ccc(/C(O)=C2/C(=O)C(=O)N(CCCN(C)C)C2c2ccccc2)cc1OC (stereo unspecified) | 21200 (active)
66 | COc1ccc(NC(=O)C2Cc3c(-c4ccc5c(c4)OCO5)ccnc3O2)cn1 (stereo unspecified) | 2850 (inactive)
67 | CC1OC2C(OC1C)N(S(C)(=O)=O)CCN2S(C)(=O)=O (stereo unspecified) | 15900 (inactive)
68 | CCCn1cc(SCC(N)=O)c2ccccc21 | 6190 (inactive)
69 | COc1ccc(C(=O)CN(C(=O)c2ccc(Cl)cc2)N2C(=O)c3ccccc3C2=O)cc1 | 17500 (active)

Row | Compound | fluorescence intensity
70 | COC(=O)c1ccc(C(=O)OC)c(NC(=S)N2CCCCC2)c1 | 5240 (inactive)
71 | Cc1cccc(NC(=O)N(Cc2cc3cc(C)cc(C)c3[nH]c2=O)CC2COCCO2)c1 (stereo unspecified) | 11500 (inactive)
72 | O=C(c1cc(-c2ccncc2)nc2ccccc12)N1CCC2(CC1)OCCO2 | 23100 (active)
73 | COc1cc(/C=C/CNC[C@H]2O[C@@H](n3cnc(C(N)=O)n3)[C@H](O)[C@@H]2O)ccc1O | 3180 (inactive)
74 | COc1cc(C=C(OC(C)=O)c2ccc3c(c2)OCO3)cc(OC)c1OC | 6370 (inactive)
75 | CC(C(=O)NC1CCCC1)N1CCN(S(=O)(=O)c2ccccc2Cl)CC1 (stereo unspecified) | 4750 (inactive)
76 | O=S(=O)(NC1CC2CCC1C2)c1ccc(Cl)cc1 (stereo unspecified) | 3140 (inactive)
77 | CN(C)C(CNC(=O)CCCOc1ccccc1)c1ccco1 (stereo unspecified) | 22900 (active)
78 | Cc1ccc(CN2CC(N3CCC(Cc4ccccc4)CC3)CS2(=O)=O)cc1 (stereo unspecified) | 6680 (inactive)
79 | CCNC(=O)C1(C)CCCN1C(=O)c1ccc(N(C)C)cc1 (stereo unspecified) | 4040 (inactive)
80 | CN1OC[C@@H]2CN(C(=O)c3cccc4ccccc34)[C@H](c3ccc(N4CCCCC4)cc3)C[C@@H]21 | 11700 (inactive)
81 | COCCNc1ncnc2c1ncn2[C@H]1CN(Cc2ccc(OC)cc2)C[C@@H](CO)O1 | 2990 (inactive)
82 | Cc1ccc(NC(=O)CSc2nnc(COc3ccccc3C)o2)cc1 | 3160 (inactive)
83 | Cc1cc2oc3ccc(NCCC4CCCN4C)cc3c(=O)c2cc1C (stereo unspecified) | 5120 (inactive)
84 | Cc1ccc([C@H]2N[C@]3(CCCN(CC4CCCCC4)C3=O)[C@H]3C(=O)N(Cc4ccccc4)C(=O)[C@@H]23)cc1 | 3930 (inactive)
85 | Cn1cnc(S(=O)(=O)Nc2ccc3c(c2)OCCO3)c1 | 3290 (inactive)
86 | COc1ccc(-n2ncc3c(N4CCc5ccccc54)ncnc32)cc1 | 22400 (active)
87 | Nc1ncnc2c1ncn2[C@@H]1O[C@H](C(=O)NCC(F)(F)F)[C@@H](O)[C@H]1O | 5880 (inactive)
88 | CN(CC(=O)Nc1c(Cl)cccc1Cl)C(=O)CNC(=O)C1CCCCC1 | 4800 (inactive)
89 | COc1ccc(CN(C(=O)c2cccs2)c2nccs2)cc1OC | 3950 (inactive)
90 | Cc1cccc(-n2ncc(C#N)c2-n2cccc2)c1 | 19100 (active)
91 | COC(=O)C1(C(=O)OC)C/C=C\CN(S(=O)(=O)c2ccccc2[N+](=O)[O-])CCC1 | 5420 (inactive)
